The supplement of paper PMC11865577
Counter-ions that a name gives are not always drawn.

Tested on: SARS-CoV-2 low-rank motif (SARS-low)
Test: normalised indicator fluorescence (fraction of RNA + indicator signal without compound); higher = less displacement of indicator (weaker competition)
Settings: compound concentration: 5 uM, 30 min
Outline: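 For the displacement screen, RNA and a TO-PRO-1 or TO-PRO-3 indicator were held in 20 mM phosphate pH 7.0 with 20 mM NaCl and 80 mM KCl in 96-well plates. After adding 0.25 μL of each 1 mM DMSO stock (about 5 uM final) and waiting 30 min, fluorescence was measured on an Infinite 200 PRO with excitation at 485 or 620 nm. Each value is the mean of two independent experiments, expressed as blank-subtracted indicator fluorescence relative to the no-compound RNA-plus-indicator signal.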

[1] = indicator: TO-PRO-1 0.1 uM, RNA concentration: 0.1 uM
[2] = indicator: TO-PRO-3 0.5 uM, RNA concentration: 0.5 uM

| SMILES | normalised indicator fluorescence [1] | normalised indicator fluorescence [2] |
| --- | --- | --- |
| COC1=C(OC)C(=O)C(CCCCCCCCCCO)=C(C)C1=O [Idebenone] | 1.21 | 1.12 |
| Nc1ncnc2c1ncn2[C@@H]1O[C@H](CO)[C@@H](O)[C@@H]1O [Vidarabine] | 1.11 | 1.17 |
| O=c1c(O)c(-c2ccccc2)oc2cc(O)cc(O)c12 [Galangin] | 1.12 | 1.28 |
| NC(=O)N/N=C/c1ccc([N+](=O)[O-])o1 [Furacilin] | 1.11 | 1.05 |
| COC(=O)C1=CC[C@@]23CC[C@@H]([C@@](C)(/C=C/C=C(\C)C(=O)O)OC2=O)[C@@]3(OC(C)=O)CC1 [Pseudolaric Acid B] | 0.981 | 1.27 |
| C1CCN2C[C@@H]3C[C@@H](CN4CCCC[C@@H]34)[C@H]2C1 [(-)-Sparteine sulfate pentahydrate] | 1.05 | 0.993 |
| O=c1cc(-c2ccc(O)c(-c3c(O)cc(O)c4c(=O)cc(-c5ccc(O)cc5)oc34)c2)oc2cc(O)cc(O)c12 [Amentoflavone] | 1.31 | – |
| Oc1cc(O)c2c(c1)O[C@H](c1ccc(O)c(O)c1)[C@@H](O)C2 [Cianidanol] | 1.39 | 1.17 |
| Cc1c(F)cc(C(=O)NC2CC2)cc1-c1ccc(C(=O)NCC(C)(C)C)cn1 [Losmapimod] | 1.24 | 1.04 |
| CCNC(=O)c1noc(-c2cc(Cl)c(O)cc2O)c1-c1ccc(OC)cc1 | 1.27 | 1.43 |
| O=C(O)C(O)Cc1ccc(O)c(O)c1 (stereo not drawn) [Sodium Danshensu] | 0.934 | 0.931 |
| CN(C)C[C@@H]1CCn2cc(c3ccccc32)C2=C(C(=O)NC2=O)c2cn(c3ccccc23)CCO1 [Ruboxistaurin hydrochloride] | 1.14 | 0.961 |
